High-throughput results (PubChem)
HT1080-NT tox = qHTS for induction of synthetic lethality in tumor cells producing 2HG: qHTS for the HT-1080-NT fibrosarcoma cell line | Potency, µM (highest dose often 46.1 µM), for inactives: top-dose activity, negative = less viability, most hits filed as cytotoxic | HT-1080-NT fibrosarcoma viability, CellTiter-Glo ATP luminescence, 48 h | AID 686970, 2013 | actives 1.6% (n = 360,000);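 also: NT is the 2HG producing partner of a matched IDH1 knockdown line; 0% = DMSO-treated cells and -100% = media-only wells without cells; nearly all actives have a fitted effect of over 55% in size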
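Fibrosarcoma NT cells, 750 per well in 5% FBS RPMI, were exposed to compound for 48 hours. Viability: CellTiter-Glo luminescence.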
HT1080 IDH1KD tx = qHTS for induction of synthetic lethality in tumor cells producing 2HG: qHTS for the HT-1080-IDH1KD cell line. actives 2% (n = 360,000). HT-1080 IDH1 knockdown viability, ATP luminescence, 48 h. Potency, µM (series often up to 46.1 µM), without a hit: at the top dose activity, negative = toxicity, most hits filed as cytotoxic;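 also: 0% = DMSO wells and -100% = cell-free medium wells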
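IDH1KD HT-1080 cells, 750/well, RPMI + 5% FBS; compound pinned after 2 h settling; 48 h, 37 °C; CellTiter-Glo luminescence; % activity normalised to DMSO and no-cell wells; curves fitted, classed by r2 and efficacy.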
KB-V1 MDR tox = qHTS assay for MDR1-selective chemotherapeutics: Primary screen using the drug-selected MDR subline cells KB-V1; AID 1347076, 2019; KB-V1 MDR cells viability, CellTiter-Glo, 72 h; Potency, µM (titrated, usually from 46.1 µM), hits mostly cytotoxic; actives 3.4% (n = 400,000); also: nearly all actives have a fitted effect of over 60% in size
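KB-V1 MDR subline cells in DMEM (phenol-red free, 10% FBS) exposed to compounds in qHTS concentration series for 72 h at 37 degrees C. Viability read by CellTiter-Glo luminescence; concentration-effect curves fitted after normalization and correction.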
TDP1 cell noCPT = qHTS for Inhibitors of human tyrosyl-DNA phosphodiesterase 1 (TDP1): qHTS in cells in absence of CPT; DT40 Tdp1-/- hTDP1 cells, no CPT, ATP luminescence, 48 h; Potency, µM (doses to about 46.2 µM), inactives show at the top dose activity change, negative = growth inhibition, usual class: inhibitors; actives 15% (n = 420,000); also: nearly all actives have a fitted effect of over 55% in size
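Cells were dispensed at 400 per well, compounds added by pin tool, plates incubated ≥48 hr at 37 °C, then CellTiter-Glo added for 30 min at room temperature before luminescence reading. Line: DT40 Tdp1-/- complemented with hTDP1; camptothecin omitted.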
KB-3-1 tox = qHTS assay for MDR1-selective chemotherapeutics: Primary screen using the parental adenocarcinoma cell KB-3-1 | actives 1.4% (n = 400,000) | KB-3-1 viability, CellTiter-Glo ATP luminescence, 72 h | Potency, µM (top dose mostly 46.1 µM), usual class: cytotoxic | AID 1347075, 2019; also: nearly all actives have a fitted effect of over 60% in size
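Luminescent ATP read-out (CellTiter-Glo) measures survival of drug-naive KB-3-1 cells after 72 h compound exposure at 37 °C. Titration series was screened from lowest to highest concentration, with DMSO vehicle plates as background controls.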
DT40 TDP1 CPT = qHTS for Inhibitors of human tyrosyl-DNA phosphodiesterase 1 (TDP1): qHTS in cells in presence of CPT. Potency, µM (titrated, usually from 46.2 µM), for inactives: at the highest dose activity change, negative = growth inhibition, actives largely listed as inhibitors. AID 686979, 2013. chicken DT40 Tdp1-/-;hTDP1 cells + 20 nM CPT, ATP luminescence, 48 h. actives 12% (n = 420,000); also: nearly all actives have a fitted effect of over 55% in size
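Chicken DT40 Tdp1-/- cells complemented with human TDP1, 400 cells/well, exposed to compounds plus 20 nM camptothecin for at least 48 h at 37 C; viability read as ATP content by CellTiter-Glo luminescence.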
* = called active by the depositor; i = inactive; ? = inconclusive; · = no result shown; [ ] = remark or other dose. This is a sample that favours compounds with a hit; in the whole collection about 19% have one here. Calls follow the shape of the dose curve; as a rule, active = well fitted curve in the direction sought with a large enough effect; inconclusive = small, poorly fitted or top-dose-only effect, or another doubt; inactive = no such curve, though single readings can be large; an effect the other way counts as inactive or inconclusive. Unless noted, % is scaled to controls: 0 for no effect and ±100 for the full control effect; potency is read from the fitted curve at half-maximal effect.

SMILES	HT1080-NT tox	HT1080 IDH1KD tx	KB-V1 MDR tox	TDP1 cell noCPT	KB-3-1 tox	DT40 TDP1 CPT
CC(=O)N(O)c1ccc(C=Cc2ccccc2)cc1	?	?	?	0.41µM*	?	2.1µM*
CC(=O)c1cccc(NC(=S)NCCC2=CCCCC2)c1	-23%	?	i	15µM*	i	16µM*
Cc1ccsc1CN(C)c1ncnc2ccc(-c3ccc4c(c3)OCO4)cc12	·	·	i	·	?	·
COc1cc(Nc2nc(SCC(=O)c3ccc(Cl)c(Cl)c3)nc3ccccc23)cc(OC)c1	·	·	·	0.65µM*	·	1.3µM*
Cc1nc(Cl)cc(N/N=C/c2ccc(O)cc2O)n1	-2%	?	i	21µM*	?	?
O=C(Nc1nnc(-c2ccc(F)cc2)o1)c1ccco1	0%	-14%	i	?	i	?
CCCCNC(=O)C1(C)CCC(=O)N1CCc1c[nH]c2ccccc12 (configuration not stated)	?	18%	?	-4%	i	1%
O=C(NCC(=O)N1CCN(S(=O)(=O)c2ccccc2)CC1)c1ccc2ccccc2c1	-5%	-1%	12µM*	?	i	-4%
COc1cccc(-c2sc3ccccc3c2-c2ccc(OCCN(C)C)cc2)c1	?	16µM*	?	18µM*	?	?
CCCCN1CC(COCc2ccccc2)Oc2cccc(Oc3ccc(C)cc3)c2S1(=O)=O (configuration not stated)	?	-3%	i	7.3µM*	i	8.2µM*
CCOc1ccc(OCC(=O)Nc2ccc(N3CCCCC3)cc2)cc1	-7%	-1%	·	-10%	·	-2%
Cc1cc2c(n1-c1ccc(C(=O)NCCc3ccccc3)cc1)CCC(C)C2 (configuration not stated)	·	·	·	21µM*	·	18µM*
C=CCc1ccccc1OCC(O)CNC (configuration not stated)	0%	-1%	i	-25%	i	4%
CC(C)(C)NC(=O)C(c1cc2ccccc2o1)n1c(=O)c(-c2cc3ccccc3[nH]2)nc2ccccc21 (configuration not stated)	?	?	i	?	i	?
COc1ccc(C(=O)N2CCN(c3cccc(Cl)c3)CC2)cc1	-8%	11%	21µM*	16µM*	i	?
COc1ccccc1C1CC(c2ccc(F)cc2)Nc2ncnn21 (configuration not stated)	-2%	-8%	i	21µM*	i	7.3µM*
Cc1cccc2c1c1ccc3c(c1n2C)C(=O)C=CC3=O	0%	4%	i	0.41µM*	i	0.46µM*
Cn1c(Oc2ccc(F)cc2)nc2c1c(=O)n(Cc1ccccc1Cl)c(=O)n2C	·	·	10µM*	12µM*	?	23µM*
CN(C)c1cccc(CNC(=O)c2csc([C@@H]3O[C@H](CO)[C@H](O)[C@H](O)[C@H]3O)n2)c1	13%	?	i	0%	i	0%
Cc1c(CNCCc2ccc(Cl)cc2)c(C(=O)O)c(C)n1-c1ccccc1	-18%	-6%	i	-1%	i	-3%
CN(C(=O)CCN1C(=O)S/C(=C\c2ccccc2)C1=O)C1CCS(=O)(=O)C1 (configuration not stated)	3%	5%	i	?	i	?
CSc1ncc(C(=O)N2CCN(c3cccc(C(F)(F)F)c3)CC2)c(C)n1	·	·	i	18µM*	i	?
CCNC(=O)c1cc(NC(=O)COC)cc2nc(-c3ccncc3)n(C)c12	·	·	·	-15%	·	?
Cc1ccccc1CC1(CO)CCCN(Cc2c(C)nn(C)c2Cl)C1 (configuration not stated)	-2%	-19%	i	?	i	19%
COc1ccc(-c2ccc(CN3C(C)C(=O)N(Cc4cn(Cc5ccco5)nn4)CCS3(=O)=O)cc2)cc1 (configuration not stated)	-27%	?	?	23µM*	?	21µM*
SMILES	HT1080-NT tox	HT1080 IDH1KD tx	KB-V1 MDR tox	TDP1 cell noCPT	KB-3-1 tox	DT40 TDP1 CPT
O=c1nccc(NCc2ccco2)[nH]1	0%	18%	i	-8%	?	1%
COC(=O)CCCn1nc(NC(=O)c2ccco2)cc1C	-1%	10%	i	0%	i	-1%
N#Cc1ccc(CSc2ccc(S(=O)(=O)N3CCCC3)cn2)cc1	-2%[9.24 µM]	-6%	i	26µM*	i	?
COc1ccc(-n2c(=O)c3c(c4cc(OC)ccc4n3C)n(CCC(C)C)c2=O)cc1	·	·	i	-29%	i	-26%
Cc1ccc(C(=O)OCC(=O)c2c[nH]c3ccccc23)cc1S(=O)(=O)N1CCCCC1	-20%	-1%	?	18µM*	i	23µM*
COc1ccc(-c2sc3cc(OC)ccc3c2-c2ccc(OCCN3CCCCC3)cc2)cc1	21µM*	16µM*	?	5.8µM*	?	4.6µM*
Cc1cccc(N(CC(=O)NCc2ccccc2)S(C)(=O)=O)c1C	·	·	i	-10%	i	-24%
CCCC12CN3CC(C)(CN(C1)C3c1cn(CC)c3ccccc13)C2=O (configuration not stated)	·	·	i	?	i	?
